Inconclusive results are not listed. A call without a number means that no potency is given here. Calls of active or inactive are those of the source. Calls come from the whole dose curve; as a rule, active = well fitted inhibition curve with a large enough effect; inconclusive = small, poorly fitted or top-dose-only effect; inactive = flat fitted curve, though single readings scatter.
Legend:
Experiment in all cases: qHTS profiling for inhibitors of Plasmodium falciparum proliferation (AID 504749); note: nearly all actives have a fitted effect of over 60% in size
Details in all cases: P. falciparum in erythrocytes, SYBR Green DNA, 72 h; series mostly up to 28.7 µM
[1] = system: CP335
Summary of the method: (§1)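 SYBR Green fluorescence of parasite DNA, read after lysis and overnight dark incubation, measured growth over 72 h in erythrocyte culture at 0.3% parasitemia and 2.5% hematocrit. Data normalised to DMSO and 0.29 uM artemisinin, with plate-drift correction.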

[2] = system: DFO2036
Summary of the method: as §1

[3] = system: DIV14
Summary of the method: as §1

[4] = system: DIV17
Summary of the method: as §1

[5] = system: DIV30
Summary of the method: as §1

[6] = system: Dd2
Summary of the method: as §1

[7] = system: ECU
Summary of the method: as §1

[8] = system: FAB9
Summary of the method: as §1

[9] = system: HB3
Summary of the method: as §1

[10] = system: ICS
Summary of the method: as §1

[11] = system: JCK
Summary of the method: as §1

[12] = system: N140
Summary of the method: as §1

[13] = system: P93_24
Summary of the method: as §1

[14] = system: P94_40
Summary of the method: as §1

[15] = system: PAD
Summary of the method: as §1

[16] = system: PC26
Summary of the method: as §1

[17] = system: PC49
Summary of the method: as §1

[18] = system: SC27B
Summary of the method: as §1

[19] = system: GB4
Summary of the method: as §1

[20] = system: PC15
Summary of the method: as §1
Potency is the fitted concentration of half-maximal effect.

SMILES	Potency [1]	Potency [2]	Potency [3]	Potency [4]	Potency [5]	Potency [6]	Potency [7]	Potency [8]	Potency [9]	Potency [10]	Potency [11]	Potency [12]	Potency [13]	Potency [14]	Potency [15]	Potency [16]	Potency [17]	Potency [18]	Potency [19]	Potency [20]
C=CCN1CC[C@]23CCCCC2[C@H]1Cc1ccc(O)cc13 (stereo partly specified)	inactive	inactive	inactive	inactive	inactive	11.2 µM (active)	inactive	inactive	inactive	inactive	inactive	inactive	inactive	inactive	inactive	inactive	inactive	inactive		
O=[N+]([O-])c1ccc([As](=O)(O)O)cc1	4.78 µM (active)	5.01 µM (active)	10.7 µM (active)	12 µM (active)	8.49 µM (active)	3.98 µM (active)	3.55 µM (active)		12.6 µM (active)	8.91 µM (active)		4.47 µM (active)	5.01 µM (active)	7.08 µM (active)	7.94 µM (active)	13.5 µM (active)		4.47 µM (active)	8.49 µM (active)	
c1ccc(C2(c3ccccc3)CC2C2=NCCN2)cc1 (stereo unspecified)	inactive	inactive			inactive	inactive	inactive	inactive	inactive		inactive	inactive	inactive	inactive	inactive	inactive	inactive	inactive		5.62 µM (active)
CCCCCCCCCC(CC)c1ccc(S(=O)(=O)O)cc1 (stereo unspecified)	inactive	inactive	inactive	inactive	inactive	inactive	inactive	inactive	inactive	inactive	inactive	inactive	inactive	inactive	inactive	inactive	inactive	inactive	inactive	inactive
CN1C2CCC1CC(OC(=O)c1cc(Cl)cc(Cl)c1)C2 (stereo unspecified)	inactive	inactive			inactive	inactive		inactive	inactive		inactive	inactive	inactive	inactive	inactive	inactive	inactive	inactive	inactive	inactive
Cc1ccc(Cl)c(O)c1	inactive	inactive	inactive	inactive	inactive	inactive	inactive	inactive	inactive	inactive	inactive	inactive	inactive	inactive	inactive	inactive	inactive	inactive	inactive	inactive
CC(=O)OCC1=C(C(=O)O)N2C(=O)[C@@H](N)[C@@H]2SC1	inactive		inactive	inactive	inactive	inactive	inactive	inactive	inactive	inactive	inactive					inactive	inactive		inactive	inactive
CCCCc1ccc(C(=O)O)nc1	inactive	inactive		inactive	inactive	inactive	inactive	inactive	inactive	inactive	inactive	inactive	inactive	inactive	inactive	inactive	inactive	inactive	inactive	inactive
CC(C)NC(C)Cc1ccc(I)cc1 (stereo unspecified)		inactive					inactive	inactive	inactive	inactive	inactive	inactive	inactive	inactive	inactive		inactive	inactive		inactive
COC(C)(C)CCCC(C)C/C=C/C(C)=C/C(=O)OC(C)C (stereo unspecified)		inactive						inactive					8.91 µM (active)					inactive		
NC(=O)CN1CC(O)CC1=O (stereo unspecified)	inactive	inactive	inactive	inactive	inactive	inactive	inactive	inactive	inactive	inactive	inactive	inactive	inactive	inactive	inactive	inactive	inactive	inactive	inactive	inactive
CCCN1CCC[C@H](c2cccc(O)c2)C1	inactive	inactive	inactive		inactive		inactive	inactive	inactive		inactive	inactive	inactive	inactive	inactive	inactive	inactive	inactive		inactive
CN[C@@H]1C[C@@H](c2ccc(Cl)c(Cl)c2)c2ccccc21			5.36 µM (active)	7.57 µM (active)		10 µM (active)		inactive		10 µM (active)	inactive									
COC(=O)c1cncn1C(C)c1ccccc1 (stereo unspecified)	inactive		inactive	inactive	inactive											inactive			inactive	
C[C@]12CCC(=O)C(O)=C1CC[C@@H]1[C@H]3CCC(=O)[C@@]3(C)CC[C@@H]12	inactive				inactive	inactive	inactive	inactive	inactive	inactive	inactive				inactive	inactive	inactive		inactive	inactive
NC1=NC(=O)N2CC12 (stereo unspecified)			inactive		inactive			inactive		11.2 µM (active)	inactive	inactive					inactive	inactive		inactive
COC(=O)[C@@H](N)CCCN=C(N)N[N+](=O)[O-]	inactive	inactive	inactive	inactive	inactive	inactive	inactive	inactive	inactive	inactive	inactive	inactive	inactive	inactive	inactive	inactive	inactive	inactive	inactive	inactive
C#CC1(O)CCC2C3CCC4=CC(=O)CCC4(C)C3CCC21C (stereo unspecified)	inactive	inactive	inactive	inactive	inactive	inactive	inactive	inactive	inactive	inactive	inactive	inactive	inactive	inactive	inactive	inactive	inactive	inactive	inactive	inactive
CN(C)[C@@H]1C(=O)C(C(N)=O)=C(O)[C@@]2(O)C(=O)C3=C(O)c4c(O)cccc4[C@@](C)(O)[C@H]3[C@H](O)[C@@H]12			inactive	inactive		3.55 µM (active)	inactive	inactive			inactive					inactive	inactive	inactive		inactive
O=C(O)COc1ccccc1	inactive	inactive	inactive	inactive	inactive	inactive	inactive	inactive	inactive	inactive	inactive	inactive	inactive	inactive	inactive	inactive	inactive	inactive	inactive	inactive
C1CCC(NC2CCCCC2)CC1	inactive	inactive	inactive	inactive	inactive	inactive	inactive	inactive	inactive	inactive	inactive	inactive	inactive	inactive	inactive	inactive	inactive	inactive	inactive	inactive
CC(=O)[O][Hg][c]1ccccc1	5.36 µM (active)	3.98 µM (active)	4.78 µM (active)	4.26 µM (active)		0.126 µM (active)	10 µM (active)	3.98 µM (active)	6.31 µM (active)	3.55 µM (active)	3.98 µM (active)	3.55 µM (active)	5.01 µM (active)	3.55 µM (active)	6.31 µM (active)	6.75 µM (active)	2 µM (active)	4.47 µM (active)	4.26 µM (active)	3.55 µM (active)
Cc1cc(O)ccc1Cl	inactive	inactive	inactive	inactive	inactive	inactive	inactive	inactive	inactive	inactive	inactive	inactive	inactive		inactive	inactive	inactive	inactive	inactive	inactive
CC[N+]1(CCOC(=O)C(O)(c2ccccc2)c2ccccc2)CCCCC1	inactive	inactive	inactive	inactive	inactive	inactive	inactive	inactive	inactive	inactive	inactive	inactive		inactive	inactive	inactive	inactive	inactive	inactive	inactive
CCCCCCCCCCCCCCCC[N+](C)(C)C	8.49 µM (active)		6.75 µM (active)	8.49 µM (active)			8.91 µM (active)			7.08 µM (active)							inactive	12.6 µM (active)	4.78 µM (active)	
O=C(O)C(Cl)Cl	inactive	inactive	inactive	inactive	inactive	inactive	inactive	inactive	inactive	inactive	inactive	inactive	inactive	inactive	inactive	inactive	inactive	inactive	inactive	inactive

From PubChem BioAssay (NCATS)
